Activity calls are given as the source filed them. The call rests on the fitted dose curve; in most records, active means well fitted curve in the direction sought with a large enough effect in the repeat runs; inconclusive means weak or mixed curves; inactive means flat fitted curve, though single readings scatter. Starred links: 1 amine or outer side, 2 acyl side, 3 side chain; linkers in the order of their positions; H or OH if unused. Positions of bridges follow the written chain, without caps; N, C: chain ends. Non-standard residues stand in square brackets, D forms with d. Residues, ends and D or L forms follow the SMILES beside them. *: point of attachment. X5 = NC1=N[C@@H]([C@H](N[*:1])C(=O)[*:2])C[C@H](O)N1; ΔAla(Z-3-ureido) = NC(=O)N/C=C(\N)C(=O)O; β3hOrn = NCCC[C@H](N)CC(=O)*; Dap = NC[C@H](N)C(=O)O
Assays:
[1] = qHTS assay to test for compound auto fluorescence at 535 nm (green) in HEK293 cells (AID 720680); details: green autofluorescence 485/535 nm; series mostly up to 46 µM
[2] = qHTS assay to test for compound auto fluorescence at 460 nm (blue) in HEK293 cell free culture (AID 720681); details: cell-free medium, autofluorescence 405/460 nm (blue); series mostly up to 46 µM
How it was run: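 Test compounds were pinned into cell-free culture medium (DMEM with 10% FBS) and fluorescence was read directly at Ex/Em 405/460 nm. Signals were expressed as fluorescence equivalents of triamterene, with DMSO vehicle as control.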

[3] = qHTS assay to test for compound auto fluorescence at 535 nm (green) in HEK293 cell free culture (AID 720682); details: cell-free medium, green autofluorescence 485/535 nm; series mostly up to 46 µM
How it was run: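 Green-label autofluorescence (485 nm excitation, 535 nm emission) measured on compound added to cell-free culture medium (DMEM, 10% FBS). Output is expressed relative to fluorescein.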

[4] = qHTS assay to test for compound auto fluorescence at 590 nm (red) in HEK293 cell free culture (AID 720683); details: cell-free medium autofluorescence, Ex540/Em590 red; series mostly up to 46 µM
How it was run: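 Tox21 10K library compounds were pinned into cell-free DMEM with 10% FBS and fluorescence was read at excitation 540 nm. Activity is expressed as Rose Bengal sodium equivalency.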

[5] = qHTS assay to test for compound auto fluorescence at 590 nm (red) in HepG2 cell free culture (AID 720684); details: cell-free medium autofluorescence, red 540/590 nm; series mostly up to 46 µM
How it was run: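 Red fluorescence (540 nm excitation, 590 nm emission) was measured after compound transfer into cell-free MEM supplemented with 10% FBS. Values are equivalencies against Rose Bengal sodium.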

[6] = qHTS assay to test for compound auto fluorescence at 460 nm (blue) in HepG2 cell free culture (AID 720685); details: Cell-free culture medium, blue autofluorescence 405/460 nm; series mostly up to 46 µM
How it was run: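 Compound (23 nL) or DMSO pinned into cell-free MEM with 10% FBS; blue fluorescence read at 405/460 nm excitation/emission, expressed as auto-fluorescence equivalency to triamterene.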

[7] = qHTS assay to test for compound auto fluorescence at 535 nm (green) in HepG2 cell free culture (AID 720686); details: Cell-free medium, green autofluorescence 485/535 nm; series mostly up to 46 µM
[8] = qHTS assay to test for compound auto fluorescence at 460 nm (blue) in HepG2 cells (AID 720687); details: autofluorescence 405/460 nm, 1 h; series mostly up to 46 µM
How it was run: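 Cells (2,000/well in MEM with 10% FBS) attached overnight at 37 C, then were exposed to compound or DMSO for 1 hr at 37 C, 5% CO2. Fluorescence read at Ex/Em 405/460 nm, expressed as triamterene-equivalent signal.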

Measured: Potency

Cc1cc(O)c2c(c1)O[C@@]1(C)CC[C@H]3C(C)(C)CCCC34CO[C@@H]2[C@H]41 (some centres not stated)
inactive: all assays above

CCCCC[C@H](O)/C=C/[C@H]1[C@H](O)CC(=O)[C@@H]1CCCCCCC(=O)O
inactive: all assays above

C=C1/C(=C\C=C2/CCC[C@]3(C)[C@@H]([C@H](C)OCCC(C)(C)O)CC[C@@H]23)C[C@@H](O)C[C@@H]1O
inactive: all assays above

CCCCCCOc1ccc(C(=N)N(CCCC)CCCC)c2ccccc12
inactive: all assays above

CC[C@@H](C(=O)[C@@H](C)[C@@H](O)[C@H](C)[C@@H]1O[C@@H]([C@@H](CC)C(=O)O)CC[C@@H]1C)[C@H]1O[C@]2(C=C[C@@H](O)[C@]3(CC[C@@](C)([C@H]4CC[C@](O)(CC)[C@H](C)O4)O3)O2)[C@H](C)C[C@@H]1C
inactive: all assays above

CCN(CC)CCOCCOC(=O)C(CC)(CC)c1ccccc1
inactive: all assays above

NCCC[C@H](N)C(=O)O
inactive: all assays above

COCC1=C(C(=O)OC(C)OC(=O)OC(C)C)N2C(=O)[C@@H](NC(=O)/C(=N\OC)c3csc(N)n3)[C@H]2SC1 (some centres not stated)
inactive: all assays above

CCN(CC)c1ccc(C(=C2C=CC(=[N+](CC)CC)C=C2)c2ccccc2)cc1
inactive: all assays above

C=C1CC[C@H](O)CC1=C/C=C1\CCC[C@]2(C)[C@@H]([C@H](C)CC[C@@H](O)C(C)(C)O)CC[C@@H]12
inactive: all assays above

c1cnc2cc3c(cc2n1)[C@@H]1CNC[C@H]3C1
inactive: all assays above

S=C=Nc1ccc(N=C=S)cc1
inactive: all assays above

O=C(Nc1ccc(Br)cc1)c1cc(Br)c(Br)s1
inactive: all assays above

CCCCCCCCCCCCCCCCOCCOCCOCCOCCOCCOCCOCCOCCOCCOCCOCCOCCOCCOCCOCCOCCOCCOCCOCCOCCO
inactive: all assays above

CC1(C)[C@@H]2CC[C@@]1(C)[C@H](OC(=O)CSC#N)C2
inactive: all assays above

CCCC(=O)N1CCCN(c2nc(N)c3cc(OC)c(OC)cc3n2)CC1
inactive: all assays above

CC(C)Cc1ccc([C@@H](C)C(=O)NS(C)(=O)=O)cc1
inactive: all assays above

OC[C@H]1OC([S-])[C@H](O)[C@@H](O)[C@@H]1O.[Au+] (some centres not stated)
inactive: all assays above

CN1c2cc(O)c(N=NC(N)=O)cc2CC1S(=O)(=O)O (configuration not stated)
inactive: all assays above

Cc1nnc(C(C)C)n1C1C[C@H]2CC[C@@H](C1)N2CC[C@H](NC(=O)C1CCC(F)(F)CC1)c1ccccc1 (some centres not stated)
inactive: all assays above

COC(=O)CCC[N+](C)(C)C
inactive: all assays above

C#C[C@]1(O)CC[C@H]2[C@@H]3CCC4=C/C(=N/O)CC[C@@H]4[C@H]3CC[C@@]21CC
inactive: all assays above

O=C(O)[C@H]1/C(=C/CO)O[C@@H]2CC(=O)N21
inactive: all assays above

CCOc1ccc(N=C(C)Nc2ccc(OCC)cc2)cc1
inactive: all assays above

CN(CCO)CC(O)Cn1cnc2c1c(=O)n(C)c(=O)n2C (configuration not stated) (tested in a mixture with another compound)
inactive: all assays above

CC(C)(C)C(=O)OCOC(=O)[C@@H]1N2C(=O)[C@@H](N=CN3CCCCCC3)[C@H]2SC1(C)C
inactive: all assays above

CCC(=O)OCC(=O)[C@@]1(OC(=O)CC)[C@@H](C)C[C@H]2[C@@H]3CCC4=CC(=O)C=C[C@]4(C)[C@@]3(Cl)[C@@H](O)C[C@@]21C
inactive: all assays above

NCCC(=O)[N-][C@@H](Cc1cnc[nH]1)C(=O)O.[Zn]
inactive: all assays above

CC(C)(C)CC(C)(C)c1cc(Cc2cc(C(C)(C)CC(C)(C)C)cc(-n3nc4ccccc4n3)c2O)c(O)c(-n2nc3ccccc3n2)c1
inactive: all assays above

CC1(C)S[C@@H]2[C@H](NC(=O)[C@H](N)c3ccccc3)C(=O)N2[C@H]1C(=O)OCOC(=O)[C@@H]1N2C(=O)C[C@H]2S(=O)(=O)C1(C)C
inactive: all assays above

CC(O)[C@@H]1NC(=O)[C@H](Cc2ccccc2)NC(=O)[C@H](C(C)O)NC(=O)[C@H](CCCCN)NC(=O)[C@H](Cc2c[nH]c3ccccc23)NC(=O)[C@H](Cc2ccccc2)NC(=O)[C@H](Cc2ccccc2)NC(=O)[C@H](CC(N)=O)NC(=O)[C@H](CCCCN)NC(=O)[C@@H](NC(=O)CNC(=O)[C@H](C)N)CSSC[C@@H](C(=O)O)NC(=O)[C@H](CO)NC1=O (some centres not stated)
inactive: all assays above

C/C=C1\NC(=O)[C@H]2CSSCC/C=C/[C@H](CC(=O)N[C@H](C(C)C)C(=O)N2)OC(=O)C(C(C)C)NC1=O (some centres not stated)
inactive: all assays above

O=C1CSC2(CCN(CCCN3c4ccccc4Sc4ccc(Cl)cc43)CC2)N1
inactive: all assays above

NCCC[C@H](N)CC(=O)N[C@H]1CNC(=O)[C@H]([C@H]2C[C@H](O)NC(N)=N2)NC(=O)/C(=C/NC(N)=O)NC(=O)[C@H](CO)NC(=O)[C@H](CO)NC1=O (β3hOrn-[Dap]SS[ΔAla(Z-3-ureido)][X5]; lactam 1-C)
inactive: all assays above
